Screening results from PubChem.
Rows were chosen to be rich in hits. Some 21% of all compounds tested hit in one or more screens of this group.
IL-1B inflam inh: blocks inflammasome-driven IL-1 beta release. THP-1 LPS/ATP IL-1B secretion, AlphaLISA, 16 h; stronger effect = lower value. activity change, % at 57.5 µM. 360,000 compounds, 4.7% hits. AID 743279; in the data active = activity change below about -50%; inconclusive = mostly about -30% to -49%
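THP-1 cells pretreated 1 hr with compounds (up to 57.5 uM final), then stimulated with LPS (250 ng/mL final) plus ATP (1.25 mM final); secreted IL-1B measured by AlphaLISA after 16 hr, decreased signal indicating inhibition.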
Gal4-VP16 FLuc: inhibits Gal4-VP16 luciferase reporter, ROR gamma counter-screen. Drosophila S2 Gal4-VP16 UAS-luciferase, luminescence, 20 h. Potency, µM (top dose mostly 53.6 µM), for inactives: at the top dose activity, negative = inhibition, most hits filed as inhibitors. 310,000 compounds, 3.5% hits;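 also: Gal4-VP16 expression switched on by copper sulfate through the metallothionein promoter; potency is read from the fitted curve at half-maximal effect; nearly all actives have a fitted effect of over 50% in size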
RORgamma inh: ROR gamma (mouse) transcription inhibition; Drosophila S2 Gal4-RORgamma UAS-luciferase reporter, 20 h; Potency, µM (highest dose often 53.6 µM), without a hit: at the highest dose activity change, negative = inhibition, usual class: inhibitors; P51450; AID 2551; 310,000 compounds, 5.4% hits; also: potency is read from the fitted curve at half-maximal effect; nearly all actives have a fitted effect of over 60% in size
Target sequence (P51450 whole entry, looked up, the tested form may be a part): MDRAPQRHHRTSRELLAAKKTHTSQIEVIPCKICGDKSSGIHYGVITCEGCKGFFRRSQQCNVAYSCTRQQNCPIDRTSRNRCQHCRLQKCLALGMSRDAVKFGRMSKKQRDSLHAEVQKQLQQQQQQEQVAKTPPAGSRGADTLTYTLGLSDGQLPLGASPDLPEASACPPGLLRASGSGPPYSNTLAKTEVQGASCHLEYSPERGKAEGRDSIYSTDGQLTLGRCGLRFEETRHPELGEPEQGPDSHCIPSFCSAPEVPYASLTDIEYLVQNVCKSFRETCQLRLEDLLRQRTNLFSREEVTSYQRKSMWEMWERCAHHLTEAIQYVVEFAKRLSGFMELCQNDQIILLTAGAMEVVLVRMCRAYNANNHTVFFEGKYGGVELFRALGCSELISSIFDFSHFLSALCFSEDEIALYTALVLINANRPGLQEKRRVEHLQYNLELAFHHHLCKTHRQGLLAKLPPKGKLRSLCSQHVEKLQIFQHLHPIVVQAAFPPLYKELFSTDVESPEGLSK
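Stably transfected Drosophila Schneider cells are the test system, with ROR gamma fused to Gal4 and luciferase under UAS control; luminescence is read after 20 hr of 700 uM copper sulfate induction at ambient temperature.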
DT40 TDP1 no CPT: qHTS for Inhibitors of human tyrosyl-DNA phosphodiesterase 1 (TDP1): qHTS in cells in absence of CPT; DT40 Tdp1-/- hTDP1 cells, no CPT, ATP luminescence, 48 h; Potency, µM (doses to about 46.2 µM), for the others: at the top dose activity change, negative = growth inhibition, actives largely listed as inhibitors; 420,000 compounds, 15% hits; also: potency is read from the fitted curve at half-maximal effect; nearly all actives have a fitted effect of over 55% in size
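Chicken DT40 Tdp1-/- cells stably complemented with human TDP1 were seeded at 400 cells/well with DMSO in place of 20 nM camptothecin. After compound pinning, cells grew at least 48 hr at 37 °C; viability read by CellTiter-Glo luminescence.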
ELG1 DNA repair: blocks ELG1-dependent DNA repair in HEK293T cells | 330,000 compounds, 2.3% hits | AID 504467 | Potency, µM (doses to about 46.1 µM), for inactives: at the top dose activity change, negative = inhibition, usual class: inhibitors | HEK293T ELG1-luciferase reporter, luminescence, 16 h; DNA damage induced by 5-fluorouridine; also: potency is read from the fitted curve at half-maximal effect; nearly all actives have a fitted effect of over 55% in size
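Step one: seed 2,000 cells per well. Step two: pin-transfer compound or DMSO alongside 5-fluorouridine. Step three: incubate 16 hr, 37 °C, 5% CO2. Step four: add ONE-Glo, wait 30 min, read luminescence.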
DT40 TDP1 CPT: DT40-hTDP1 cell growth loss with CPT. chicken DT40 Tdp1-/-;hTDP1 cells + 20 nM CPT, ATP luminescence, 48 h. Potency, µM (series often up to 46.2 µM), inactives show top-dose activity change, negative = growth inhibition, actives largely listed as inhibitors. 420,000 compounds, 12% hits; also: potency is read from the fitted curve at half-maximal effect; nearly all actives have a fitted effect of over 55% in size
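Cell growth measured by CellTiter-Glo luminescence after a minimum 48 h, 37 C compound exposure with 20 nM CPT in Tdp1-knockout DT40 cells stably expressing hTDP1, seeded 400/well; qHTS titration format.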
* hit, by the source's call; u = inconclusive; x = no result shown; ! = a repeat was not active; [ ] = remark or other dose. Unless noted, calls follow the shape of the dose curve; as a rule, active = well fitted curve in the direction sought with a large enough effect; inconclusive = small, poorly fitted or top-dose-only effect, or another doubt; inactive = no such curve, though single readings can be large; an effect the other way counts as inactive or inconclusive. % is scaled to controls: 0 for no effect and ±100 for the full control effect.

SMILES | IL-1B inflam inh | Gal4-VP16 FLuc | RORgamma inh | DT40 TDP1 no CPT | ELG1 DNA repair | DT40 TDP1 CPT
O=C(O)c1cc2ccccc2cn1 | 5.6 | x | x | -0.4% | x | 0.3%
COc1cc(NC(=O)/C=C/c2ccccc2)c(C(=O)O)cc1OC | -3.9 | -6.5% | -3.2% | u | u | u
CCOc1ccc(NC(=O)CC2C(=O)N(c3ccccc3)C(=O)N2CCc2sccc2C)cc1 (stereo unspecified) | x | x | x | 18.4µM* | x | 14.6µM*
O=C(CCN1C(=O)/C(=C\C=C\c2ccccc2)SC1=S)Nc1ccc(C(=O)O)cc1 | -54.8* | u | u | 4.2% | u | -3.4%
CCCC(=O)Nc1cc(C(=O)NCc2ccccc2)ccc1S(=O)(=O)c1ccc(Cl)cc1 | x | x | x | 20.6µM* | x | 20.6µM*
Cc1cccnc1Nc1nc(-c2ccc(O)cc2)cs1 | u | u | -41.8% | -24.8% | u | -34.6%
CC(C)(CC(=O)O)CC(=O)Nc1ccc2c(c1)ncn2CCc1ccccc1 | 62.9 | -4.8% | 6.7% | 18.4% | 0.8% | -17.0%
Cc1cc(C)c(NC(=O)CSc2nnc(SCC(=O)Nc3c(C)cc(C)cc3C)n2N)c(C)c1 | 1.1 | 3.6% | 8.8% | u | u | 14.6µM*
CCCCOc1ccc(NC(=O)Cn2nnnc2-c2ccccc2F)cc1 | x | x | x | -21.1% | x | -18.4%
O=C(NNC(=S)Nc1cccc(C(F)(F)F)c1)c1ccccc1Cl | u | 10µM* | 12.6µM* | 18.4µM* | -4.8% | u
Cc1ccccc1NC(=O)c1ccc(F)c(S(=O)(=O)N(C)Cc2ccccc2)c1 | x | x | x | 20.6µM* | x | u
CCOc1cc(/C=N/NC(N)=O)ccc1OCC(=O)Nc1ccc(C)c(C)c1 | -15.3 | -5.2% | -2.6% | 23.1µM* | u | 20.6µM*
CCN(CC(=O)NCc1ccc(Cl)cc1)C(=O)c1sccc1C | 7.3 | x | x | 1.9% | 11.9% | u
N[C@@H](CCCCNC(=O)CCCC[C@@H]1SC[C@H]2NC(=O)N[C@H]12)C(=O)O | x | -7.2% | 8.9% | x | x | x
Cc1ccc(OCCn2cc(/C=C(\C#N)C(=O)NCC3CCCO3)c3ccccc32)cc1 (stereo unspecified) | -13.5 | -6.1% | u | 10.3µM* | u | 13µM*
CC(C)n1cc(CN2CCN(CCc3ccccc3)C(CCO)C2)cn1 (stereo unspecified) | u | -5.4% | 6.0% | -9.9% | 6.1% | -7.8%
Cn1c(=O)n(CCc2ccccc2)c(=O)c2c1nc1n2CCN1Cc1ccco1 | 4.3 | 19.7% | u | u | 20.6µM* | -18.9%
O=C(COCc1cc(-c2ccc3c(c2)OCO3)on1)N1CCN(c2cccc(C(F)(F)F)c2)CC1 | -9.6 | -7.0% | 14.5% | 23.1µM*! | -18.0% | 13µM*
COC(=O)c1cccc(NC(=O)c2ccccc2)c1 | -20.4 | -8.9% | 0.5% | -12.7% | u | -5.6%
CCN1CCCC1CNC(=O)C1CCN(Cc2nc(-c3cccc(Br)c3)oc2C)CC1 (stereo unspecified) | -83.1* | -10.8% | 2.2% | 2.91µM* | u | 5.8µM*
CNc1cncc(-c2cc(OC)ccc2OC)n1 | -14.9 | x | x | -11.5% | x | -6.4%
CCOc1ccc(-n2nc3c(=O)n(CCN4CCCCC4)nc(C)c3c2C)cc1 | -7.9 | 2.6% | -0.8% | 2.4% | -11.8% | -16.5%
COc1cccc(/C=C/C(=O)c2ccc3c(c2)OCCO3)c1OC | -99.3* | u | 11.2µM* | u | u | 4.11µM*
COc1cccc(/C=C/C(=O)OCC(=O)NCCNC(=O)COC(=O)/C=C/c2cccc(OC)c2)c1 | 32.8 | x | x | u | 0.0% | u
CN(CC(=O)N(C)CC(=O)Nc1c(Cl)cccc1Cl)Cc1ccccc1F | -14.1 | x | x | -17.9% | u | -3.3%
SMILES | IL-1B inflam inh | Gal4-VP16 FLuc | RORgamma inh | DT40 TDP1 no CPT | ELG1 DNA repair | DT40 TDP1 CPT
CCOC(=O)c1sc2ncnc(N3CCN(CC)CC3)c2c1C | 2.4 | 7.2% | -26.2% | u | 5.9% | 15.3%
O=C(NCc1cccc(C(F)(F)F)c1)C1CC(c2ccccc2F)=NO1 (stereo unspecified) | -22.7 | x | x | 29.1µM* | x | u
COc1cc2c(cc1O)CCN[C@@]21CS[C@H]2c3c(OC(C)=O)c(C)c4c(c3C(COC1=O)N1C2C2c3c(cc(C)c(OC)c3O)CC([C@@H]1O)N2C)OCO4 (stereo partly specified) | x | 0.447µM* | 0.141µM* | x | x | x
COC(=O)[C@]12CCCCC=C1N(CCc1ccc(OC)c(OC)c1)C(=O)[C@H](CC(=O)NCc1cccs1)C2 | -29.2 | x | x | 16.4µM* | x | 20.6µM*
CC(C)c1ccccc1S(=O)(=O)c1cc(N)c2ncccc2c1[N+](=O)[O-] | x | 9.8% | -34.6% | x | x | x
O=C(Nc1cc(Cl)ccc1Cl)c1cc(-c2ccco2)on1 | 9.6 | -0.7% | -15.9% | -10.3% | u | 0.0%
COC(=O)c1nc(-c2ccc(C)cc2)[nH]c1C(C)(C)C | u | x | x | -26.3% | x | -20.3%
COc1ccc(C2Nc3ccccc3-c3nnc(SC)nc3O2)cc1C (stereo unspecified) | x | x | x | -14.5% | x | 2.4%
COc1ccccc1NC(=S)NNC(=O)c1nn(C)cc1Cl | -0.1 | u | 10µM* | 5.3% | 9.7% | 2.1%
C=C(C)CN1C(=O)C(C)SC1=NN=C1SCC(=O)N1C (stereo unspecified) | 21.9 | x | x | -14.7% | x | 1.1%
CCOc1ccc(NC(=O)c2ccc(N3CC4CC(C3)c3cccc(=O)n3C4)c(NC(=O)CCN3CCOCC3)c2)cc1 (stereo unspecified) | u | 15.9% | -8.5% | 1.7% | 7.3µM* | 1.4%
COc1ccc(-c2nn(-c3ccccc3)cc2C(=O)O)cc1N | -9.1 | -2.7% | -8.7% | 2.0% | -3.7% | -0.6%
O=C(NC(c1ccc(F)cc1)c1ccc2ccccc2n1)C1CCN(Cc2ccc(Oc3ccccc3)cc2)CC1 (stereo unspecified) | -75.1* | x | x | u | x | u
COCCN1C(=O)N[C@@H](c2cccc(C(F)(F)F)c2)C(C(C)=O)=C1C | x | -2.9% | -11.3% | x | x | x
CCOC(=O)C1=C(C)N(c2ccccc2)C(=O)/C1=C\c1ccc(O)c(OC)c1 | -29.8 | -8.3% | -15.1% | u | u | -42.5%
O=C(O)CCC/C=C\C[C@@H]1CO[C@H](C(F)(F)F)O[C@@H]1c1ccccc1O | x | 4.8% | -6.6% | -3.7% | x | -2.1%
Cc1ncc2c(c1CNC(=O)c1ccc3c(c1)OCO3)CCN(C(=O)/C=C/c1ccccc1Cl)C2 | x | x | x | -8.2% | x | -2.3%[9.04 µM]
COC(=O)c1cc(NC(C)=O)ccc1N1CCOCC1 | 33.4 | -4.6%[10 µM] | 4.3% | 5.0% | 4.0% | 2.0%
COc1ccc(S(=O)(=O)NCC(c2ccco2)N2CCN(c3ccc(F)cc3)CC2)cc1C (stereo unspecified) | x | x | x | 23.1µM* | x | 16.4µM*
CCOc1ccccc1Nc1nnc(SCC(=O)Nc2ccc3[nH]c(=O)[nH]c3c2)s1 | -11.8 | 2.0% | -1.2% | -13.3% | u | 0.4%
